Screening data as filed in PubChem BioAssay.
Shown is part of a subset that was picked to be rich in hits.
RORgamma inh = ROR gamma (mouse) transcription inhibition | 310,000 compounds, 5.4% hits | P51450 | Potency, µM (highest dose often 53.6 µM), inactives show top-dose activity change, negative = inhibition, actives largely listed as inhibitors | Drosophila S2 Gal4-RORgamma UAS-luciferase reporter, 20 h | AID 2551; further: potency means the concentration at half of the fitted maximal effect; on the % scale 0 is the no-effect control and ±100 the full control effect; nearly all actives have a fitted effect of over 60% in size
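Read-out: Photinus luciferase luminescence; inhibitors lower reporter signal. Insect Schneider cells with Gal4-ROR gamma fusion under metallothionein promoter, UAS reporter; 700 uM final copper sulfate induction, 20 hr, ambient temperature.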
a7 integrin act = activators of alpha7 integrin expression for muscular dystrophy. alpha7betagal myoblasts, beta-gal FDG fluorescence, 48 h. Potency, µM (top dose mostly 38.3 µM), for the others: top-dose activation, usual class: activators. 350,000 compounds, 0.064% hits;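 further: potency means the concentration at half of the fitted maximal effect; 100% = response of the positive control SU9516; nearly all actives have a fitted effect of over 60% in size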
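alpha7betagal+/- myoblasts (passage 13, 250/well) treated 48 h at 37C with compounds at 1:260 dilution of DMSO stock. Lysed, then beta-galactosidase activity read as FDG fluorescence (ex 480/em 540) after 30 min, with pre-read for autofluorescence.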
Giardia kill = Giardia lamblia killing | Giardia lamblia trophozoite viability | activity change, % at 7.66 µM, hits read low | 340,000 compounds, 0.15% hits | AID 540267; in the data active means activity change below about -80%; inconclusive means between about -30% and that limit;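 further: parasites exposed to compound for two days anaerobically before the ATP read; on the % scale 0 is the no-effect control and ±100 the full control effect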
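Viability, read as ATP luminescence: trophozoites at 100 cells/well, compound added, 48 hrs anaerobic at 37 deg C, then 15-30 min room-temperature development before reading.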
VP16 counter = inhibits Gal4-VP16 luciferase reporter, ROR gamma counter-screen; Drosophila S2 Gal4-VP16 UAS-luciferase, luminescence, 20 h; Potency, µM (highest dose often 53.6 µM), for inactives: at the highest dose activity, negative = inhibition, most hits filed as inhibitors; 310,000 compounds, 3.5% hits; AID 2546;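 further: Gal4-VP16 expression switched on by copper sulfate through the metallothionein promoter; potency means the concentration at half of the fitted maximal effect; on the % scale 0 is the no-effect control and ±100 the full control effect; nearly all actives have a fitted effect of over 50% in size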
ERG-DNA inh = blocks human ERG Ets domain binding to DNA; 370,000 compounds, 0.028% hits; P11308; Potency, µM (doses to about 76.9 µM), inactives show at the highest dose FP activity, negative = inhibition, usual class: inhibitors; fluorescence polarization, His-ERG Ets domain / labelled DNA; active means well fitted inhibition curve with a large enough effect in the polarisation, with a control signal flat; inconclusive means small, poorly fitted or top-dose-only effect, or effect the other way, or a change in a side signal; inactive means no such curve, though single readings can be large or run the other way; the % refers to the polarisation;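 further: polarization taken with two DNA probes labelled with fluorescein and Texas red; potency means the concentration at half of the fitted maximal effect; % of control where 0% means no effect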
Target sequence (P11308 whole entry, looked up, the tested form may be a part): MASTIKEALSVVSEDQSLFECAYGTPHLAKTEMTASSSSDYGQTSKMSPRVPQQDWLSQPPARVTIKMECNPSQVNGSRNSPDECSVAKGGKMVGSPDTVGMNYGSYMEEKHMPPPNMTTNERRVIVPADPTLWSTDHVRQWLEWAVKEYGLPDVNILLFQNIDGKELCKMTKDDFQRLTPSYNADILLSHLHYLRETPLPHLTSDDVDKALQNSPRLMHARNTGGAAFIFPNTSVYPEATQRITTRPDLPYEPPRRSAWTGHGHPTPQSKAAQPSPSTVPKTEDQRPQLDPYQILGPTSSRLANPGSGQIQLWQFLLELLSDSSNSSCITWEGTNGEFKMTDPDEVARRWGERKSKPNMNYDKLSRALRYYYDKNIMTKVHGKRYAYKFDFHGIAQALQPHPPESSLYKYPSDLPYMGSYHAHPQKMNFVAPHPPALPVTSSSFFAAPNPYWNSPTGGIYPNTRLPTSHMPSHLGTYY
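His-tagged ERG Ets domain (1 uM in the protein solution; 300mM KCl, 50mM Tris-HCl, 1mM EDTA, 1mM DTT, pH 7.5) received compound, then a probe mix of 5 nM fluorescein-DNA and 100nM Texas-615-DNA. Fluorescence polarization was read for both dyes.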
An asterisk follows results filed as active; ? = inconclusive; / = no result given; [ ] = another dose, or the depositor's remark. Unless noted, the call rests on the fitted dose curve; in most records, active means well fitted curve in the direction sought with a large enough effect; inconclusive means small, poorly fitted or top-dose-only effect, or another doubt; inactive means no such curve, though single readings can be large; an effect the other way counts as inactive or inconclusive.

SMILES | RORgamma inh | a7 integrin act | Giardia kill | VP16 counter | ERG-DNA inh
COc1ccc(/C=C2\CCCc3c2nc2ccccc2c3C(=O)OCC(=O)c2c(N)n(C)c(=O)n(C)c2=O)cc1 | 28.6% | / | / | 1.7% | /
C/C(=N\Nc1cc(-c2ccccc2)nc(-c2ccccc2)n1)c1ccc(O)c(C)c1 | 8.91µM* | -61.5% | -15.2 | 12.6µM* | 3.3%
COc1ccc(OC)c(NC(=O)C2CCC(CNc3c(N4CCC(C)CC4)c(=O)c3=O)CC2)c1 (centres undefined) | 0.794µM* | -7.6% | -1.7 | -6.6% | 11.4%
COc1ccc(CCNC(=O)CN2C(=O)COc3ccc(C)cc32)cc1OC | / | / | / | / | 1.0%
COCCN=C1NN=C(c2cc(C)n(CC3CCCO3)c2C)CS1 (centres undefined) | -15.4% | -45.2% | -14.6 | 5.9% | 7.3%
CCN(CC)c1ncc(C#N)c(N)n1 | 1.4% | -26.5% | 13.4 | 5.7% | 1.1%
COc1ccc(/C=N/NC(=O)c2nc(-c3ccccc3)n(-c3ccccc3)n2)c(O)c1 | 2.24µM* | 12.5% | 26.0 | 6.31µM* | 6.6%
CCN1CCN(C(=O)Cn2ncc3c4ccccc4n(Cc4c(C)cc(C)cc4C)c3c2=O)CC1 | / | / | / | / | -2.8%
O=C(N/N=C/c1cc(Cl)ccc1O)c1cccnc1 | 1.12µM* | -26.1% | -14.1 | 0.708µM* | 1.2%
CC(Cc1cccs1)NC(=S)Nc1ccc(Cl)c(Cl)c1 (centres undefined) | 7.94µM* | 23.6% | 18.1 | ? | -19.4%
O=C(COc1cccnc1[N+](=O)[O-])Nc1ncc(Cl)cc1Cl | / | 9.4% | -80.4* | / | 14.4%
NC(=S)Cc1ccccc1Cl | 10µM* | -18.4% | -14.7 | -26.0% | -2.6%
Cc1ccc(NC(=O)CN(C)Cc2nc3ccccc3c(=O)[nH]2)c(Br)c1 | 11.2µM* | 3.5% | -1.6 | ? | 10.7%
Cc1ccccc1N1C(=O)C(Oc2ccc(Cl)cc2)C1CNC(C)(C)C (centres undefined) | 4.1%[10 µM] | -10.6% | 28.3 | -8.3% | -11.1%
Cc1ccc(Sc2ncccc2C(=O)NCc2cc([N+](=O)[O-])ccc2O)c(C)c1 | 5.01µM* | -26.5% | -1.7 | 7.08µM* | 9.0%
COc1ccccc1CNC(=O)COC(=O)Cc1ccc(F)cc1 | / | 9.2% | -17.0 | / | -9.7%
Cc1cc(C)cc(NC(=O)Nc2ccc(-n3ccc(C(F)(F)F)n3)cc2)c1 | 29.3% | -0.7% | -12.8 | -9.0% | 0.8%
Cc1ccc(CN2[C@@H](CC3CCCCC3)COCCS2(=O)=O)cc1 | -19.5% | 19.1% | 2.3 | -11.6% | -5.9%
FC(F)Oc1ccc(/C=N/NC(=S)Nc2cc(C(F)(F)F)ccc2Cl)cc1 | 1.26µM* | 11.6% | 11.5 | 5.62µM* | -7.5%
O=C(Nc1nnc(-c2ccc(Br)cc2)o1)c1cccc(N2C(=O)CCC2=O)c1 | / | 10.6% | -6.6 | / | -0.5%
CC(C)(C)OC(=O)NCCCCC1=CC2=CC(=O)C(C)(OC(=O)CCc3ccccc3)C(=O)C2=CO1 (centres undefined) | -1.7% | / | / | -4.5% | /
CCc1ccc(NC(=O)C2CCCN2S(=O)(=O)c2ccc3c(c2)CCCC(=O)N3)cc1 (centres undefined) | / | / | / | / | -2.6%
CCCC(C)NC(=O)Cc1ccc(S(=O)(=O)N2CCOCC2)s1 (centres undefined) | / | -7.3% | 8.7 | / | 4.3%
CC(C)NC(=S)NNc1nc2ccccc2s1 | 2.51µM* | -8.6% | 3.8 | 3.98µM* | 2.3%
CCN(CC)c1ccc(-c2n[nH]c(=S)n2-c2ccccc2C)cc1 | ? | -7.2% | 22.7 | -13.7% | -3.5%
SMILES | RORgamma inh | a7 integrin act | Giardia kill | VP16 counter | ERG-DNA inh
COCCC1CCCCN1C(=O)c1cc(COc2ccc(-n3cncn3)cc2)on1 (centres undefined) | 0.1% | -44.9% | -11.6 | 8.91µM* | 2.2%
Cc1cc(C)n2c(Br)c(CSc3nc4ccccc4s3)nc2n1 | 37.9% | 7.4% | 9.0 | 26.0% | -3.8%
Cc1ccc(Nc2nc(-c3cccs3)cs2)nc1 | 11.2µM* | 56.8% | -25.0 | 12.6µM* | -7.3%
C/C(Cn1nc([N+](=O)[O-])cc1C)=N\NC(=O)c1ccc(O)cc1O | 1.58µM* | 3.1% | 11.5 | 14.1µM* | 2.0%
CCc1cc(C(=O)Nc2ccc(OC)nc2)sc1C | / | 6.2% | -2.8 | / | /
CCOC(=O)c1ccc(NC(=O)c2nc[nH]c2C(=O)N(C)Cc2ccccc2)cc1 | 10µM* | 5.2% | -25.4 | ? | -12.5%
Cc1cc(-c2ccc(S(=O)(=O)Nc3ccccc3C)cc2)on1 | / | / | / | / | -0.2%
